Screening results from PubChem BioAssay.
Calb FLC = affects C. albicans growth with fluconazole; C. albicans CaCi-2 (fluconazole-resistant clinical isolate) + fluconazole, Alamar Blue growth, 48 h; growth inhibition, % (no concentration beside the values); 300,000 compounds, 0.57% hits;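 active means growth inhibition above about 58% in most replicates, limit read from the data, passing the limit was not always enough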;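 further: all wells also contain fluconazole at 8 µg/ml as a sub-toxic cotreatment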
MPTP inh = blocks calcium-induced mitochondrial swelling; 360,000 compounds, 1.4% hits; inhibition, % at 10 µM; isolated mouse mitochondria, Ca2+ swelling absorbance, 30 min;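 active means inhibition of 50% or more, scaled per plate between neutral and stimulator controls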
SKKanGAS inh = blocks kanamycin growth of S. pyogenes SKKanGAS strain; BacTiter-Glo, 6 h; 300,000 compounds, 1.3% hits; inhibition, % at 7.5 µM; AID 1662;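 active means mean replicate score, as percent of positive control median, at least 50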;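 further: strain carries kanamycin resistance gene driven by streptokinase promoter and grows in 40 µg/ml kanamycin; loss of luminescence reflects streptokinase promoter inhibition or plain growth inhibition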
Beta apoptosis = blocks beta cell apoptosis | INS-1E cytokine-induced death, ATP luminescence, 48 h; percent of positive-control rescue, neutral wells zero | protection from apoptosis, % (concentration not given with the values) | 300,000 compounds, 0.8% hits;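 active means Every replicate reaches about 75%, or at least half do and their mean reaches it too, limit read from the data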;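 further: higher means more ATP so stronger rescue from cytokine killing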
CSC inhib = blocks cancer stem cells; inhibition, % at 7.5 µM; 300,000 compounds, 1.1% hits; cancer stem cell-like cells viability, luminescence; in the data active means inhibition above about 75%; tested in HMLE shEcad cells
Mdm2 MdmX PPI = human Mdm2/MdmX binding inhibition; AID 485346; 330,000 compounds, 3% hits; O15151+Q00987; inhibition, % at 8 µM; SaOS-2 split-luciferase Mdm2/MdmX complementation, luminescence;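 active means inhibition of at least 50% at 8 µM in the primary screen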
Target sequence (O15151 whole entry, looked up): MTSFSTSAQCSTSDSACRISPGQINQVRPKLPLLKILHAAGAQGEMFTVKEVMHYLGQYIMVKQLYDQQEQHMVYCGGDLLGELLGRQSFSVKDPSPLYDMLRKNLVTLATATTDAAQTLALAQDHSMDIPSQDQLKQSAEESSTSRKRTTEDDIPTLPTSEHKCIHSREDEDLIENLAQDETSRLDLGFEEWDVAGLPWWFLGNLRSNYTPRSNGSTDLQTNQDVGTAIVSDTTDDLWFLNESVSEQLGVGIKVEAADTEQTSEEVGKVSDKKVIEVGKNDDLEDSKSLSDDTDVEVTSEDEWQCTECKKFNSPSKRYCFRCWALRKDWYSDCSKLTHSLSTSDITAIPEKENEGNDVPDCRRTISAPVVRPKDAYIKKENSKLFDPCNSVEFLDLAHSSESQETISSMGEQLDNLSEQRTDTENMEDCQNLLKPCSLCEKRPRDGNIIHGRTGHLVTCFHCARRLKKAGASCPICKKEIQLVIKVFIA
Target sequence (Q00987 whole entry, looked up): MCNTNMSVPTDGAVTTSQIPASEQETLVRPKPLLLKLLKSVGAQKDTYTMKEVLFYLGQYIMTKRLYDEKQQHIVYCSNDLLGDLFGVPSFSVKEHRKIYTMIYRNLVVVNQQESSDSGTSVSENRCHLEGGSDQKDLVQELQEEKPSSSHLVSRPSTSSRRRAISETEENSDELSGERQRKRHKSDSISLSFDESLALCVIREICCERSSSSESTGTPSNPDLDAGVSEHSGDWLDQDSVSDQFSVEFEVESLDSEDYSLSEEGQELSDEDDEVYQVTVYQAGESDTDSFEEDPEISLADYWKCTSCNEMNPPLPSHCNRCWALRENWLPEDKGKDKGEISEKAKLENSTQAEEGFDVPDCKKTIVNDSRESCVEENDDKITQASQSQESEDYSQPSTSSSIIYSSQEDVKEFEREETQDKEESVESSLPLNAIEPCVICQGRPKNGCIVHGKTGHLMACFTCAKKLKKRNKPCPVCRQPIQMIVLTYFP
Mdm2-MdmX conf = confirmation of human Mdm2/MdmX interaction inhibitors. shares compounds with Mdm2 MdmX PPI. Mdm2-MdmX binding, luminescent assay. AID 489028. inhibition, % at 8 µM. 10,000 compounds, 55% hits; in the data active means inhibition above about 40%
FLuc counter = counter-screen for Mdm2/MdmX inhibitors: full-length luciferase | 6,200 compounds, 77% hits | shares compounds with Mdm2 MdmX PPI | AID 504607 | SaOS-2 full-length luciferase counterscreen, luminescence | inhibition, % at 8 µM;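 active means mean inhibition at 8 µM reaching about 37%, which flags the compound as non-specific, limit read from the data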;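 further: p53-null SaOS-2 cells with luciferase driven by a doxycycline-inducible promoter; compound on cells about two nights before reading with doxycycline added after day one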
Numbers stand for hits. Only some compounds are listed: those with a hit (about 5.4% of all), similar ones and a draw of the others.

What do the screens show for `CCCCCc1cc(=O)oc2c(C(CCN3CCCCC3)c3ccc4c(c3)OCO4)c(OC)cc(OC)c12` (configuration not stated)?
Calb FLC: inactive; MPTP inh: inactive; SKKanGAS inh: inactive; Beta apoptosis: 98.4; CSC inhib: inconclusive; Mdm2 MdmX PPI: 93.1; Mdm2-MdmX conf: 49.1; FLuc counter: 65.1

What do the screens show for `Cc1occc1C(=O)O/N=C(\N)c1ccc(Cl)cc1`?
Calb FLC: inactive; MPTP inh: inactive; SKKanGAS inh: inactive; CSC inhib: inactive; Mdm2 MdmX PPI: 100; Mdm2-MdmX conf: 50; FLuc counter: 148

Results for Cc1ccccc1-c1nc(CN2CCC(C(=O)NCCCN3CCCC(C)C3)CC2)c(C)o1 (configuration not stated) ?
Calb FLC: inactive; MPTP inh: inactive; SKKanGAS inh: inactive; Beta apoptosis: inactive; CSC inhib: inactive; Mdm2 MdmX PPI: 96; Mdm2-MdmX conf: 70; FLuc counter: 43

Results for COc1ccc(C(C)=O)cc1COC(=O)Cc1n[nH]c(=O)c2ccccc12 ?
Calb FLC: inactive; MPTP inh: inactive; SKKanGAS inh: inactive; Beta apoptosis: inactive; CSC inhib: inactive; Mdm2 MdmX PPI: inactive

What do the screens show for `Cc1ccc(NC(=O)c2cc(C)n(-c3ccccc3)c2C)cc1`?
Calb FLC: inactive; MPTP inh: inactive; SKKanGAS inh: inactive; Beta apoptosis: inactive; CSC inhib: inactive; Mdm2 MdmX PPI: 76.5; Mdm2-MdmX conf: 84.0; FLuc counter: 41.2

How did Cc1ccc(CN2CC(C(=O)Nc3cc(S(C)(=O)=O)ccc3Cl)CC2=O)cc1 (configuration not stated) do in these assays?
Calb FLC: inactive; MPTP inh: inactive; SKKanGAS inh: inactive; Beta apoptosis: inactive; Mdm2 MdmX PPI: inactive

What do the screens show for `N#Cc1cc(-c2ccccc2)oc1/N=C/c1ccccc1O`?
Calb FLC: inactive; MPTP inh: inactive; SKKanGAS inh: inactive; Beta apoptosis: inactive; Mdm2 MdmX PPI: 52.9; Mdm2-MdmX conf: 57.2; FLuc counter: 105.4

Results for O=C(c1ccc(Cl)c(Cl)c1)N1CCC(=O)N(C(COCc2ccccc2)Cc2ccccc2)CC1 (configuration not stated) ?
Calb FLC: inactive; MPTP inh: inactive; SKKanGAS inh: inactive; Beta apoptosis: inactive; CSC inhib: inactive; Mdm2 MdmX PPI: 61; Mdm2-MdmX conf: 48; FLuc counter: 90

How did CCOc1ccc(C(=O)NC(=S)Nc2ccc(NC(=O)c3ccco3)cc2)cc1[N+](=O)[O-] do in these assays?
Calb FLC: inactive; MPTP inh: inactive; SKKanGAS inh: inactive; Beta apoptosis: inactive; CSC inhib: inactive; Mdm2 MdmX PPI: inactive

How did COc1c(Br)cc2c(C)c(C(=O)O)oc2c1Br do in these assays?
Calb FLC: inactive; MPTP inh: inactive; SKKanGAS inh: inactive; Beta apoptosis: inactive; CSC inhib: inactive; Mdm2 MdmX PPI: inactive

What do the screens show for `Cc1ccc(C(=O)Nc2sc(C)c(-c3ccccc3)c2C(N)=O)cc1[N+](=O)[O-]`?
Calb FLC: inactive; MPTP inh: inactive; SKKanGAS inh: inactive; Beta apoptosis: inactive; CSC inhib: inactive; Mdm2 MdmX PPI: 72; Mdm2-MdmX conf: inactive

How did CCNS(=O)(=O)c1ccc(CCC(=O)NCc2cccnc2)cc1 do in these assays?
Calb FLC: inactive; MPTP inh: inactive; SKKanGAS inh: inactive; Beta apoptosis: inactive; CSC inhib: inactive; Mdm2 MdmX PPI: inactive

What do the screens show for `Oc1ccc(N=Nc2ccc3c(c2)OCCO3)c2ncccc12`?
Calb FLC: 89; MPTP inh: inactive; SKKanGAS inh: 89; Beta apoptosis: 96; CSC inhib: 98; Mdm2 MdmX PPI: 98; Mdm2-MdmX conf: 87; FLuc counter: inactive

What do the screens show for `C/C(=N\NC(=O)c1cc(-c2cccnc2)nc2ccccc12)c1ccccc1O`?
Calb FLC: inactive; MPTP inh: inactive; SKKanGAS inh: inactive; Beta apoptosis: 86; Mdm2 MdmX PPI: 63; Mdm2-MdmX conf: 51; FLuc counter: 39

How did COc1ccc(-c2ccc3c(c2)S(=O)(=O)c2cccc(C(=O)NCCOc4ccccc4Cl)c2C3=O)cc1OC do in these assays?
MPTP inh: inactive; Beta apoptosis: 91; Mdm2 MdmX PPI: 95; Mdm2-MdmX conf: inactive

What do the screens show for `CCn1cc(C(=O)O)c(=O)c2cnc(N3CCN(C(=S)Nc4ccccc4)CC3)nc21`?
Calb FLC: inactive; MPTP inh: inactive; SKKanGAS inh: inactive; Beta apoptosis: inactive; CSC inhib: inactive; Mdm2 MdmX PPI: inactive

How did COc1ccc(/C=C2\SC(=S)N(NS(=O)(=O)c3ccc(C)cc3)C2=O)c(OC)c1 do in these assays?
Calb FLC: inactive; MPTP inh: inactive; SKKanGAS inh: inactive; Beta apoptosis: inactive; CSC inhib: inactive; Mdm2 MdmX PPI: inactive

What do the screens show for `Cc1ccccc1-c1nc(CN2CCC(C(=O)NC3CCCCC3)CC2)c(C)o1`?
Calb FLC: inactive; MPTP inh: inactive; SKKanGAS inh: inactive; Beta apoptosis: inactive; CSC inhib: inactive; Mdm2 MdmX PPI: inactive

How did C[C@@]12C(=O)Nc3cc(Cl)ccc3C(=O)N1[C@H]1c3cc(Cl)ccc3OC[C@@H]1[C@@H]2c1ccccc1 do in these assays?
MPTP inh: inactive; Beta apoptosis: inactive; Mdm2 MdmX PPI: 61; Mdm2-MdmX conf: inactive

What do the screens show for `CCc1ccc(C(=O)Cn2ncc(Cl)c(Cl)c2=O)cc1`?
Calb FLC: inactive; MPTP inh: inactive; SKKanGAS inh: inactive; Beta apoptosis: inactive; CSC inhib: inactive; Mdm2 MdmX PPI: 96.2; Mdm2-MdmX conf: 88.0; FLuc counter: 50.9

How did CCCCCc1cc(=O)oc2c(C(CCN(CC)CC)c3cc(OC)c(OC)c(OC)c3)c(OC)cc(OC)c12 (configuration not stated) do in these assays?
Calb FLC: inactive; MPTP inh: inactive; SKKanGAS inh: inactive; Beta apoptosis: inactive; CSC inhib: 107.4; Mdm2 MdmX PPI: 99.8; Mdm2-MdmX conf: inactive; FLuc counter: inactive

How did O=C1c2ccccc2NC(c2ccc(-c3ccc(C(F)(F)F)cc3)o2)N1O (configuration not stated) do in these assays?
MPTP inh: inactive; Beta apoptosis: inactive; Mdm2 MdmX PPI: 67.3; Mdm2-MdmX conf: 48.6; FLuc counter: 41.8

What do the screens show for `COc1ccc(NC(=O)CSc2nc3ccccc3c3nc4ccccc4n23)cc1`?
MPTP inh: inactive; Beta apoptosis: inactive; CSC inhib: inactive

How did CC(=O)Nc1ccc(S(=O)(=O)NCc2cc(=O)n(C)c(=O)n2C)cc1 do in these assays?
Calb FLC: inactive; MPTP inh: inactive; SKKanGAS inh: inactive; Beta apoptosis: inactive; CSC inhib: inactive; Mdm2 MdmX PPI: inactive

How did COc1cccc(-n2nnnc2S(C)(=O)=O)c1 do in these assays?
Calb FLC: 104.7; MPTP inh: inactive; SKKanGAS inh: inactive; Beta apoptosis: inactive; CSC inhib: inactive; Mdm2 MdmX PPI: 78.7; Mdm2-MdmX conf: 100.2; FLuc counter: inactive
